Source: PubChem BioAssay (several laboratories)
Rows were chosen to be rich in hits. Some 2.4% of all compounds tested hit in one or more screens of this group.
Hck-Nef inh = human Hck-Nef kinase inhibition; 220,000 compounds, 0.68% hits; inhibition, % at 20 µM; Recombinant Hck-YEEI plus Nef, Z-Lyte FRET kinase assay; P08631;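 active means Hck-Nef kinase inhibition above about 50%, limit read from the data; inactive means inhibition below that limit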;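 further: 0% = DMSO with Hck plus Nef and 100% = Hck alone without Nef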
Arbovirus inh = antivirals against arbovirus infection. AID 1251. 200,000 compounds, 0.37% hits. inhibition, % at 10 µM. arbovirus infection cell-based antiviral screen; in the data active means inhibition above about 30%
EP2 antag = blocks the human prostaglandin E2 receptor EP2; inhibition, % at 25 µM; P43116; AID 1422; 260,000 compounds, 0.52% hits; C6 glioma cells expressing human EP2, cAMP TR-FRET; cells stimulated with saturating PGE2;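 active means percent inhibition above 40 after rounding to a whole number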;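 further: rat C6 glioma host cells with rolipram phosphodiesterase inhibitor present; the protocol text gives 20 µM as final concentration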
EP2 modulator = modulates human prostaglandin E2 receptor EP2 signaling. induction, % at 25 µM. AID 940. EP2-expressing cells, cAMP HTRF FRET, PGE2 co-stimulation. 260,000 compounds, 0.83% hits. P43116;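 active means compounds whose cAMP rise, as percent of the full-agonist control response, exceeds 60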;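 further: rat C6 glioma line stably carrying human EP2 under a CMV promoter; the protocol text gives 20 µM as final concentration; 100% = response of wells given 1 µM PGE2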
p97 ATPase inh = blocks human p97 ATPase activity; recombinant p97 ATPase, Kinase-Glo ATP luminescence, 3 h; inhibition, % at 8 µM; 220,000 compounds, 0.42% hits; in the data active means inhibition above about 15%;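 further: 0% = DMSO vehicle and 100% = wells lacking enzyme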
Target sequence (P55072 whole entry, looked up): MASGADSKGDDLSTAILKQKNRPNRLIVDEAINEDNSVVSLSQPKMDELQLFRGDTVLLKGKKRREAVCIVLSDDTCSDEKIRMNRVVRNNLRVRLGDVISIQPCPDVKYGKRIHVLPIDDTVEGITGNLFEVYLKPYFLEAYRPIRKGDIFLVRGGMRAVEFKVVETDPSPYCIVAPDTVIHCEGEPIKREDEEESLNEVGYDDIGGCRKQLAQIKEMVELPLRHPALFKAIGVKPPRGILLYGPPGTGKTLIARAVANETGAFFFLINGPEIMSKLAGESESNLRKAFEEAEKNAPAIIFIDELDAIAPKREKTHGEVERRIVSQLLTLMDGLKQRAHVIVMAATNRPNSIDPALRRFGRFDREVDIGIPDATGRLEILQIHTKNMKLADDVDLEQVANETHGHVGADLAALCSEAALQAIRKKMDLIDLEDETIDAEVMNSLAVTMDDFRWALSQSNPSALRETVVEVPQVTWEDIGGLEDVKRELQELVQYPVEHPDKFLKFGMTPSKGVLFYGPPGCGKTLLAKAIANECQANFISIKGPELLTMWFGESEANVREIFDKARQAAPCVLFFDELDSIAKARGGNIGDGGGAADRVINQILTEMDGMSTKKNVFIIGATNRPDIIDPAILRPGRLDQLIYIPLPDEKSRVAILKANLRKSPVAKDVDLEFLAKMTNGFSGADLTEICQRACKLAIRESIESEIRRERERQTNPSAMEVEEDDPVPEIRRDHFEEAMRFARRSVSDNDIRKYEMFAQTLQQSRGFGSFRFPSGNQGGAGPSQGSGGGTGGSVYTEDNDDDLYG
Active calls of the source: *.

For Cc1ccc(C(=O)N2C(=O)C(c3ccccc3)Oc3ccccc32)cc1 (stereo unspecified) the results were Hck-Nef inh -9, EP2 antag 10, EP2 modulator 87* and p97 ATPase inh 1.
Screening Cc1cc(C)c2c(c1)-c1cc(C)nn1C(c1ccc3c(c1)OCO3)N2 (stereo unspecified) returned Hck-Nef inh 1, Arbovirus inh 2, EP2 antag 6, EP2 modulator 64* and p97 ATPase inh -4.
Oc1cc2c(cc1O)C1c3ccc(O)c(O)c3OCC1(O)C2 (stereo unspecified) was read as Hck-Nef inh -164, Arbovirus inh 2, EP2 antag 16, EP2 modulator -5 and p97 ATPase inh 15*.
For O=C(O)c1cc(-c2ccc(/C=C3\NC(=O)N(c4ccc(Cl)cc4)C3=O)o2)ccc1Cl the results were Hck-Nef inh 8, Arbovirus inh 58*, EP2 antag 3, EP2 modulator 23 and p97 ATPase inh 4.
C/C(Cl)=C\CSc1nc2c(c(=O)[nH]c(=O)n2C)n1Cc1cccc(C)c1 was read as EP2 antag 14 and EP2 modulator 86*.
For CSc1nc(=S)c2[nH]c(=S)[nH]c2[nH]1 the results were Hck-Nef inh -152, EP2 antag 45*, EP2 modulator 24 and p97 ATPase inh 5.
For Cc1cc(C)c2c(n1)nn1c(NCc3ccc4c(c3)OCO4)cc(C)nc21 the results were EP2 modulator 11.
Screening CCOC(=O)c1cc2occc2n1CC(=O)N1CCCCC1 returned EP2 antag 8 and EP2 modulator 21.
O=C(/C=C/c1cc[n+](CC(=O)c2ccc3cccc4c3c2CC4)cc1)c1ccc2cccc3c2c1CC3 was read as Hck-Nef inh 69*, EP2 antag 6, EP2 modulator 16 and p97 ATPase inh 46*.
Screening O=C(/C=C/c1ccccc1)c1ccc(O)cc1O returned EP2 antag 11 and EP2 modulator -8.
For O=C(N/N=C/c1ccc(F)cc1)c1cc(-c2ccc3c(c2)OCO3)n[nH]1 the results were Hck-Nef inh 25, EP2 antag 3, EP2 modulator -41 and p97 ATPase inh 3.
CC(=O)NC1(c2ccccc2)CCN(CC(=O)Nc2ccccc2N2CCOCC2)CC1 was read as EP2 modulator -52.
For CN1CCN(CCCNC(=O)c2c(O)c3c([nH]c2=O)CCCC3)CC1 the results were EP2 antag 2 and EP2 modulator -48.
CCc1nn(CC(=O)NC2CC2)c(=O)c2cc3ccsc3n12 was read as EP2 modulator -10.
For CCC(c1nnnn1C(C)(C)C)N(Cc1ccccc1)Cc1cc2cc(OC)ccc2[nH]c1=O (stereo unspecified) the results were EP2 antag 12 and EP2 modulator 68*.
COc1ccccc1C1C2=C(N=c3s/c(=C/c4cccc(OCC(=O)O)c4)c(=O)n31)c1ccccc1CC2 (stereo unspecified) was read as Hck-Nef inh 22, Arbovirus inh 41*, EP2 antag 13, EP2 modulator 32 and p97 ATPase inh 3.
For CCc1cc2ccccc2nc1SCC(=O)Nc1ccccc1 the results were EP2 antag 12 and EP2 modulator 45.
`C[C@@H](Cn1nnc2ccccc21)NC(=O)c1ccc(=O)[nH]n1` gave EP2 antag 4 and EP2 modulator 15.
`CCOc1ccc(NC(=O)c2sc(NC(=O)c3ccccc3C)c(C(=O)OC)c2C)cc1` gave EP2 antag 12 and EP2 modulator -5.
Cc1cc(C)nc(SCc2nnc(SCC(=O)Nc3ccccc3Cl)n2C)n1 was read as EP2 antag 5 and EP2 modulator 23.
Screening O=S(=O)(O)[C@@H](CO)c1ccccc1 (tested in a mixture with another compound) returned EP2 antag 49* and EP2 modulator 24.
Nc1nc2c(ncn2[C@@H]2CC[C@@H](CO)O2)c(=O)n1C(=O)c1ccccc1 was read as EP2 antag 57* and EP2 modulator -4.
O=C(COc1ccccc1)Nc1sc2c(c1C(=O)NC1CCS(=O)(=O)C1)CCCC2 (stereo unspecified) was read as EP2 antag 11 and EP2 modulator 24.
CCC(C(=O)Nc1nnc(Cc2ccc(OC)c(OC)c2)s1)c1ccccc1 (stereo unspecified) was read as EP2 antag 18 and EP2 modulator -101.
